Assay outcomes from PubChem.
SARS PLP yeast: inhibitors of SARS-CoV papain-like protease in yeast; Potency, µM (titrated, usually from 32.9 µM), most hits filed as activators; 0.19% of 330,000 active; AID 485353; S. cerevisiae expressing SARS-CoV PLpro, growth rescue; calls by dose curve; also: nearly all actives have a fitted effect of over 55% in size
Sm TGR inh: S. mansoni TGR enzyme inhibition | Potency, µM (series often up to 114 µM), actives largely listed as inhibitors | Q962Y6 | 3% of 360,000 active | purified TGR, DTNB reduction, TNB absorbance 405 nm; also: nearly all actives have a fitted effect of over 60% in size
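Kinetic colorimetric format: TGR-catalysed, NADPH-driven DTNB reduction monitored via TNB absorbance. Enzyme dispensed at 20 nM; compound exposure 15 min at room temperature before reaction start.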
HCV inhibitor: inhibitors of hepatitis C virus infection | AID 651820 | Huh7.5.1 HCVcc-Cre infection, luciferase reporter, 44 h | 3.4% of 340,000 active | Potency, µM (titrated, usually from 41.8 µM), most hits filed as inhibitors
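HCVcc-Cre virus at an moi near 0.5 was added right after compound to cells cultured 4 h from seeding (1,000 cells/well). Luciferase activity was determined 44 h later, 15 min after substrate addition at RT.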
Pf growth 48h: P. falciparum growth inhibition at 48 hours (one generation); P. falciparum luciferase growth in erythrocytes, 48 h; Potency, µM (highest dose often 28.7 µM), hits mostly inhibitors; 5.9% of 310,000 active
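Growth was read as firefly luciferase luminescence after a 48 h, 37 C, 5% CO2 exposure of compounds to reporter-bearing P. falciparum cultures (0.1% parasitemia, 2% hematocrit final) in Albumax-supplemented RPMI 1640.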
Pf growth 96h: P. falciparum growth inhibition at 96 hours | Potency, µM (series often up to 28.7 µM), actives largely listed as inhibitors | P. falciparum luciferase reporter growth, 96 h | AID 504834 | 6.9% of 320,000 active
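Luminescence readout: decreased luciferase signal marks inhibited growth of reporter-expressing P. falciparum in infected red cells (2% hematocrit, 0.05% parasitemia final), exposed to compound two generations (96 h, 37 C, 5% CO2).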
HCMV inh: inhibitors of human cytomegalovirus. activity change, negative = inhibition, % at 57.5 µM. 4.5% of 410,000 active. AID 1259415. HFF cells, HCMV-luciferase reporter, 72 h; hits give low values; in the data active = activity change below about -60%; inconclusive = no clear call, values can overlap the other calls; inactive = above about -39%
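Screen run at 2 compound doses on HFFs infected with reporter HCMV, MOI 1 PFU/cell. Luciferase activity from cell lysates at 72 h post infection gave inhibition relative to buffer-only and Salinomycin wells.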
Of the large screens only hits and unclear results are named; the others gave an inactive call; ! = not active in a repeat. Shown are actives, neighbours in structure and some others; about 15% of the full set was active somewhere. Unless noted, calls follow the shape of the dose curve; as a rule, active = well fitted curve in the direction sought with a large enough effect; inconclusive = small, poorly fitted or top-dose-only effect, or another doubt; inactive = no such curve, though single readings can be large; an effect the other way counts as inactive or inconclusive.

CCOC(=O)c1c(S(=O)(=O)NCC(=O)Nc2ccccc2OC)c(C)n(C)c1C	SARS PLP yeast inconclusive, HCMV inh inconclusive
Cc1cc(NC(=O)c2sccc2C)n(-c2nc3ccccc3[nH]2)n1	HCV inhibitor 11µM, Pf growth 48h inconclusive, Pf growth 96h inconclusive, HCMV inh -70 (no result: Sm TGR inh)
CC1CCCCC1NC1CCN(C)CC1 (centres undefined)	HCV inhibitor inconclusive, Pf growth 96h 9.28µM
O=C(O)c1cccc2nc3ccccc3nc12	Pf growth 48h inconclusive, HCMV inh -63
Cc1cc(C)cc(NC(=S)N2CC(C)OC(C)C2)c1 (centres undefined)	Pf growth 96h 2.1µM
CC(C)c1ccc(NC2CCCN(C(=O)CN3CCCC3=O)C2)cc1 (centres undefined)	none
C=CC[n+]1ccc(/C=C2\C=Cc3cc(C)ccc3N2CC)c2ccccc21	HCV inhibitor 2.51µM, Pf growth 48h inconclusive (no result: HCMV inh)
O=C(CN1CCC(n2nnc3cc(F)ccc32)CC1)NCc1ccco1	Sm TGR inh 44.7µM, Pf growth 48h inconclusive
O=c1cc(CSc2ccccc2)[nH]c2ccccc12	HCV inhibitor inconclusive, Pf growth 48h 10.4µM, HCMV inh inconclusive
C[C@]12CCCCC3=CC(=O)C=C[C@@]31OCC2	none (no result: SARS PLP yeast, Sm TGR inh, HCV inhibitor, Pf growth 48h, Pf growth 96h)
O=C(c1cccs1)N1CCN(C(=O)C2CCCO2)CC1 (centres undefined)	Pf growth 96h 4.7µM
CCOC(=O)c1oc2ccccc2c1CN1CCN(C)CC1	Pf growth 96h 13µM
C[n+]1ccccc1/C=C/c1c(F)cccc1F	Sm TGR inh 13µM, HCV inhibitor inconclusive, Pf growth 48h 13µM, Pf growth 96h inconclusive, HCMV inh inconclusive
CCCCCCn1cnc2c(c1=O)c1nc3ccccc3nc1n2/N=C/c1ccco1	Sm TGR inh 14µM, Pf growth 48h inconclusive, Pf growth 96h inconclusive
CC(C)OC(=O)c1cccc(NC(=O)Cn2nnc3sc4c(c3c2=O)CCCC4)c1	none (no result: SARS PLP yeast, HCV inhibitor, Pf growth 48h, Pf growth 96h)
CC(C)CCOP(=O)(c1ccc(N(C)C)cc1)C(O)c1ccc(N(C)C)cc1 (centres undefined)	Pf growth 48h inconclusive, Pf growth 96h inconclusive
CC(=O)N1CCc2cc(Br)cc(S(=O)(=O)CCC(=O)N3CCN(c4ccccc4)CC3)c21	none (no result: SARS PLP yeast, HCV inhibitor, Pf growth 48h, Pf growth 96h)
O=C1CC(Sc2ncccn2)C(=O)N1c1ccccc1C(F)(F)F (centres undefined)	Sm TGR inh 39.8µM, Pf growth 96h inconclusive
CCOC(=O)Cc1csc(NC(=O)CS(=O)(=O)Cc2ccccc2)n1	none
O=C(Nc1cccc(S(=O)(=O)N2CCCC2)c1)c1ccco1	HCV inhibitor inconclusive (no result: Sm TGR inh, Pf growth 48h, Pf growth 96h)
COc1ccc(N2CCN(C(CNC(=O)c3cccc(Cl)c3)c3cccnc3)CC2)cc1 (centres undefined)	HCV inhibitor inconclusive, Pf growth 48h inconclusive, Pf growth 96h 1.9µM
O=C(Cc1ccccc1)N1CCN(Cc2ccccc2Cl)CC1	Pf growth 96h 4.15µM
CC(C)CCOP(=O)(c1ccc(N(C)C)cc1)C(O)c1ccc(Cl)cc1Cl (centres undefined)	Pf growth 48h 9.3µM, Pf growth 96h 9.3µM
CCN1C(=O)NC(=O)/C(=C\c2cn(CC(=O)N3CCCCC3C)c3ccccc23)C1=O (centres undefined)	Pf growth 96h 6.6µM (no result: HCMV inh)
CC(C)CNC(=O)c1cccc(NC(=O)Cc2ccc(Cl)cc2)c1	none
COc1ccccc1NS(=O)(=O)c1cc(C(=O)NCC(c2cccs2)N2CCOCC2)ccc1C (centres undefined)	HCV inhibitor inconclusive, Pf growth 48h inconclusive, Pf growth 96h inconclusive
COc1ccc(C#Cc2cccc(-c3nc(C(=O)N4CCN(C)CC4)cc4c3[C@H](CCO)N(S(=O)C(C)(C)C)C4)c2)cc1OC (some centres undefined)	none (no result: SARS PLP yeast, Sm TGR inh, HCV inhibitor, Pf growth 48h, Pf growth 96h)
COc1ccc(S(=O)(=O)N2CCOCC2)cc1NC(=O)Cc1ccc(Cl)c(Cl)c1	none
Cn1c2c(c(=O)n(C)c1=O)C(c1ccc(Br)cc1)C(C#N)=C(N)N2 (centres undefined)	Pf growth 96h inconclusive
CCCc1cc(=O)oc2cc(C)cc(OCC(=O)Nc3cccnc3)c12	HCV inhibitor inconclusive, Pf growth 48h 0.147µM, Pf growth 96h 0.0928µM, HCMV inh active
CCn1nc(NC(=O)c2cccnc2)c2cc3cccc(C)c3nc21	HCV inhibitor inconclusive
O=C(CC1N=C2c3ccccc3N=C(SCc3ccc(Cl)cc3)N2C1=O)NCc1ccco1 (centres undefined)	HCV inhibitor inconclusive, Pf growth 48h 3.29µM (no result: Pf growth 96h, HCMV inh)
CC1=C(C#N)C(=O)N(C2CCS(=O)(=O)C2)C(=O)/C1=C\c1ccco1 (centres undefined)	Sm TGR inh 8.9µM (no result: HCV inhibitor, HCMV inh)
O=C(CN1C(=O)CSc2ncccc21)Nc1cccc(Cl)c1	Pf growth 48h 16.5µM
CCOC(=O)C1CCN(Cc2ccc(F)c(F)c2)CC1	none (no result: Pf growth 48h)
O=S1(=O)N[C@@H](Cc2ccccc2)COc2cccc(NCCCN3CCOCC3)c21	none (no result: SARS PLP yeast, Sm TGR inh, HCV inhibitor, Pf growth 48h, Pf growth 96h)
COC(=O)C1C=C2c3cccc4[nH]cc(c34)CC2N(C)C1 (centres undefined)	Sm TGR inh 10µM, Pf growth 48h inconclusive, Pf growth 96h inconclusive (no result: HCV inhibitor, HCMV inh)
Cc1cc(C)c2[nH]c(=O)c(C(c3nnnn3Cc3ccc4c(c3)OCO4)N3CCCCC3)cc2c1 (centres undefined)	Sm TGR inh inconclusive
O=C(CSc1nccn1Cc1ccc(F)cc1)NC1CCCC1	HCMV inh -64.7!
Oc1ccc(C2NCc3ccccc3-n3cccc32)cc1Cl (centres undefined)	Pf growth 48h 0.66µM
O=C(Nc1ccc(S(=O)(=O)Nc2ncccn2)cc1)c1nn(Cc2ccccc2)c(=O)c2ccccc12	HCV inhibitor inconclusive, Pf growth 48h 1.85µM, Pf growth 96h inconclusive
CCCC12CN3CC(CCC)(CN(C1)C3c1ccc(OCc3ccccc3)cc1)C2=O (centres undefined)	none (no result: SARS PLP yeast, HCV inhibitor, Pf growth 48h, Pf growth 96h)
COc1ccc(CCNC(=O)c2ccc(S(=O)(=O)N3CCCCC3)cc2)cc1	HCV inhibitor inconclusive, Pf growth 48h inconclusive, Pf growth 96h inconclusive
COC(=O)C(O)(c1ccccc1)C(Nc1ccc(OC)cc1)c1ccc(Br)cc1 (centres undefined)	none (no result: SARS PLP yeast, Sm TGR inh, HCV inhibitor, Pf growth 48h, Pf growth 96h)
CC1(C)Cc2c(ccc3ccccc23)/C(=C/C(=O)N2CCCCC2)N1	HCV inhibitor inconclusive, Pf growth 48h 10µM, Pf growth 96h inconclusive
Cc1cccc(NC(=O)Cc2ccc(F)cc2)c1	none (no result: Pf growth 48h)
CCN(CC)S(=O)(=O)c1ccc(Cl)c(NC(=O)COC(=O)c2cccn2C)c1	HCV inhibitor 5.62µM, Pf growth 96h inconclusive
COc1ccc(NC(=O)C2C3C=CC(O3)C2C(=O)NCc2cccnc2)cc1 (centres undefined)	Pf growth 96h 10.4µM
COc1ccccc1-c1cc(C(F)(F)F)nc(S(=O)(=O)CCCC(=O)NCc2ccc(F)cc2)n1	Sm TGR inh inconclusive, HCV inhibitor inconclusive, Pf growth 48h inconclusive, Pf growth 96h 2.94µM, HCMV inh -98.8
CN1CCN(C2CCCCCC2)CC1	none
